# Test results from PubChem BioAssay AID1645887 (National Center for Advancing Translational Sciences (NCATS), 2021).
# Values joined by “and” are separate entries in the source; they are usually repeats but may differ in a detail not shown here. Equal values may be shown once. The whole screen tested about 16,000 compounds, of which about 40 (0.2%) were called active. Roughly 1% stayed inconclusive and do not appear here. The call rests on the fitted dose curve; in most records, active means well fitted activation curve with a large enough effect; inconclusive means small, poorly fitted or top-dose-only effect, or another doubt; inactive means no such curve, though single readings can be large or run the other way. For the sample, actives were picked, then their nearest neighbours and some compounds at random.
# Target: Rap guanine nucleotide exchange factor 4 (Homo sapiens) (UniProt Q8WZA2)
# Experiment: Validation qHTS for agonist of cAMP-regulated guanine nucleotide exchange factor 4 (EPAC2);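 on activation: exchange makes BODIPY-GDP fluorescence drop when released from Rap1B; series mostly up to about 150 µM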
# Settings: EPAC2 Rap1B BODIPY-GDP exchange, fluorescence; activation: hits give high values
# Procedure, shortened: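 Fluorescent exchange assay: 100 nM EPAC2 with 250 nM RAP1B-BODIPY-GDP and 50 uM GDP; compound added, 5 min at room temperature, then read (ex 480/em 540 nm) every 5 min for 30 min. Normalized to 6.5 mM cAMP agonist control.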
# On the % scale 0 is the no-effect control and ±100 the full control effect; potency means the concentration at half of the fitted maximal effect.
# Sequence of Rap guanine nucleotide exchange factor 4 (Homo sapiens) (Q8WZA2 whole entry, looked up): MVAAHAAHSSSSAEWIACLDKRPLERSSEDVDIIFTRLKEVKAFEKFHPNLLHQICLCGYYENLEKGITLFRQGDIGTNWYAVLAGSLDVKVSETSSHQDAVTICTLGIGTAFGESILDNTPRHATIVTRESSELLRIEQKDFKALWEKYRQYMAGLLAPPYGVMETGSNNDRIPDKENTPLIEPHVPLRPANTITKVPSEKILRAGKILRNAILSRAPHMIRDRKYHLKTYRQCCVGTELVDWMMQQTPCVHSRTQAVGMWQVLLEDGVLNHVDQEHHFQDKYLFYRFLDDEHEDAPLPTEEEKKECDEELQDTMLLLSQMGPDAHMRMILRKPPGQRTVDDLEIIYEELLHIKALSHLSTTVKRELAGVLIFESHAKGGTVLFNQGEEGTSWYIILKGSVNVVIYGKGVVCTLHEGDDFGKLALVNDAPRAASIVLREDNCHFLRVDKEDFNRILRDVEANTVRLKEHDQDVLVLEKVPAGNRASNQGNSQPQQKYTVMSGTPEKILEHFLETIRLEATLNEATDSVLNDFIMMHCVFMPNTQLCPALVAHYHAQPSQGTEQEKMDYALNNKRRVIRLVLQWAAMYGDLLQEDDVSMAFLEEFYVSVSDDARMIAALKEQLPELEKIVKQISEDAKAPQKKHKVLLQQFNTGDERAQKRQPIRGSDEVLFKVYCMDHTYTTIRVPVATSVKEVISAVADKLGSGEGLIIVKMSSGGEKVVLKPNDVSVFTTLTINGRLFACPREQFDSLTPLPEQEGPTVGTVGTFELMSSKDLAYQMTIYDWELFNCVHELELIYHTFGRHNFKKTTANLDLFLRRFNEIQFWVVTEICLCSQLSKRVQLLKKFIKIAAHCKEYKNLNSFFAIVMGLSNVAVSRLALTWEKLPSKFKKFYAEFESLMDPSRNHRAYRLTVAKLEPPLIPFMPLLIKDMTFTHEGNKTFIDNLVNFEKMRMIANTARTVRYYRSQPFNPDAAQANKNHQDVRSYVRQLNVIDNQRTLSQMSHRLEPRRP
SMILES,activation,Potency
Cc1cc2nc3c(=O)[nH]c(=O)nc-3n(C[C@H](O)[C@H](O)[C@H](O)CO)c2cc1C,,79.4 µM (active) and 100 µM (active)
CN(C)c1ccc(/C=C/c2c3c(nc4ccccc24)CCCC3)cc1,,44.7 µM (active)
COc1ccc(C(=O)N2CCC[C@@]3(CCN(c4ncccn4)C3)C2)cc1,-15.1% (inactive),
CN(Cc1ccco1)c1ncnc2ccc(-c3ccccc3C(F)(F)F)cc12,-4.16% (inactive),
O=C(NCc1nnc2n1CCN(C(=O)c1cccc(Cl)c1)CC2)C1CC1,-2.97% (inactive),
COc1ccccc1-c1nccc(NCc2ccccc2)n1,-0.806% (inactive),
OC(C1=C/C(=C\c2ccncc2)c2ccccc21)c1ccncc1 (stereo not drawn),-21.2% (inactive),
CCNc1ncc2nc(-c3cccc(C#N)c3)c(=O)n(Cc3cccc(OC)c3)c2n1,3.97% (inactive),
COC(=O)C1[C@H]2SC(C)(C)C(C(=O)OC)N2C(=O)N1Cc1ccccc1 (stereo partly drawn),-17.5% (inactive),
O=c1c(-c2ccc(F)cc2)nc2cnc(Oc3cccc(Cl)c3)nc2n1C[C@H]1CCCO1,10.2% (inactive),
N#Cc1ccccc1-c1ccc2ncnc(NCc3ccccc3)c2c1,-0.93% (inactive),
COc1cccc(Nc2ncc3nc(C)c(=O)n(-c4ccccc4)c3n2)c1,-17% (inactive),
CN(C)c1ccc(/C=C/c2ccnc3ccccc23)cc1Cl,-5.92% (inactive),
CC(=O)N[C@@H]1C(O[C@H]2O[C@H](C(=O)O)C(O)[C@H](O)[C@H]2O)[C@H](O)[C@@H](CO)O[C@H]1O[C@@H]1C(C(=O)O)O[C@@H](O[C@H]2[C@H](O)[C@@H](CO)OC(O)[C@@H]2NC(C)=O)[C@H](O)[C@H]1O (stereo partly drawn),-11.1% (inactive),
CN1CCN(c2ncc3nc(-c4cn(C)c5ccccc45)c(=O)n(Cc4cccs4)c3n2)CC1,-4.2% (inactive),
CCOC(=O)Nc1ccc(NCc2ccc(F)cc2)nc1N,,112 µM (active)
Cc1cnc(-n2ncc(C(=O)NCc3ccccn3)c2C2CC2)nc1-c1cccs1,-5.87% (inactive),
O=C(c1ccncc1)N1CCC2(CCCN(c3ccc(-c4ccccc4)cc3)C2)CC1,-3.07% (inactive),
OCCN(CCO)c1nc(N2CCCCC2)c2nc(N(CCO)CCO)nc(N3CCCCC3)c2n1,,112 µM (active) and 100 µM (active)
OC(CN1CCCCC1)c1cc(-c2ccccc2)on1 (stereo not drawn),8.32% (inactive),
CCCCCCCCCCCCCCCC[n+]1ccc(/C=C/c2c(C)[nH]c3ccccc23)cc1,-30% (inactive),
COCCn1c(=O)c(C)nc2cnc(OC)nc21,-6.26% (inactive),
CO[C@H]1[C@H](NC(=O)c2ccsc2)c2ccccc2C12CCN(Cc1c(O)ccc3ccccc13)CC2,-7.57% (inactive),
Nc1ccc(O)cc1,25.8% (inactive) and 23.8% (inactive),
C=C[C@@H]1c2cc(C)ccc2N(S(=O)(=O)c2ccc(C)cc2)[C@H](c2ccc(OC(C)=O)cc2)C1(C#N)C#N,-9.82% (inactive),
COc1ccccc1CNc1ncncc1-c1ccccc1CN(C)C,-6.39% (inactive),

SMILES,activation,Potency
Nc1ncnc2c1ncn2[C@@H]1O[C@H](COP(=O)(O)OP(=O)(O)OP(=O)(O)OP(=O)(O)OC[C@@H]2O[C@H](n3cnc4c(N)ncnc43)[C@@H](O)[C@H]2O)[C@@H](O)[C@H]1O,12.8% (inactive) and -62.2% (inactive),
CCn1c(-c2ccccc2F)nc2cc(NC(C)=O)cc(C(=O)N3CCNC(=O)C3CC(=O)OC)c21 (stereo not drawn),-2.82% (inactive),
O=C(O)[C@@H]1CN[C@@H](C(=O)O)C1,11.8% (inactive),
Cc1cnc(CNc2cc(-c3ccc(N(C)C)cc3)ncn2)cn1,-19.7% (inactive),
CC(C)CCCC(C)C1CCC2C3C(=O)C=C4CC(O)CC[C@@]4(C)C3CC[C@@]12C (stereo partly drawn),-16% (inactive),
C/C1=C2N=C(/C=C3N=C(/C(C)=C4\[N-][C@@](C)([C@@H]5N=C1[C@](C)(CCC(=O)NCC(C)OP(=O)(O)O[C@H]1[C@@H](O)[C@@H](n6cnc7cc(C)c(C)cc76)O[C@@H]1CO)[C@H]5CC(N)=O)[C@@](C)(CC(N)=O)[C@@H]4CCC(N)=O)[C@@](C)(CC(N)=O)[C@@H]\3CCC(N)=O)C(C)(C)[C@@H]/2CCC(N)=O.CC(=O)O.[Co] (stereo partly drawn),,56.2 µM (active)
COc1ccc(-c2nc3cnc(OC)nc3n(C[C@H]3CCCO3)c2=O)cc1,-6.48% (inactive),
CCOC(=O)C[C@H]1c2cc(F)ccc2S(=O)(=O)N1C1CCCC1,-9.78% (inactive),
CN(C)Cc1ccccc1-c1cncnc1NCc1ccccc1,-18.5% (inactive),
COc1ccc(C(=O)C[n+]2cccc3cccc(O)c32)cc1,-13.2% (inactive),
COc1ccc(C(=O)N2CCC3(CC2)c2ccccc2[C@@H](NC(=O)c2ccccn2)[C@@H]3OC)c(O)c1,3.44% (inactive),
O=c1c(-c2ccc(Cl)cc2)nc2cnc(N3CCOCC3)nc2n1Cc1ccc(F)cc1,-11.5% (inactive),
COc1ccccc1C1CN(CCNC(=O)c2ccc3c(c2)OCCO3)Cc2ccccc2O1 (stereo not drawn),10.6% (inactive),
CCNc1ncc2nc(-c3cccs3)c(=O)n(CCc3ccccc3)c2n1,-14% (inactive),
CN1CCCC(CNC(=O)c2cnn(-c3ncc4c(n3)-c3ccccc3CC4)c2C2CC2)C1 (stereo not drawn),-10.8% (inactive),
C[n+]1c2cc(N)ccc2cc2ccc(N)cc21 (tested in a mixture with another compound),,22.4 µM (active)
CC(C)C[C@@H](CSc1ccccc1)N1CCN(C)CCC1=O,-9.44% (inactive),
CC(=O)c1ccc(F)c(-c2cc(C)cc3c2OC(CNC(=O)C[C@@H]2C[C@@H](C)NC(=S)N2)C3)c1 (stereo partly drawn),-13.4% (inactive),
CSc1nnc(CNC(=O)c2c(-c3ccccc3)noc2C)n1-c1ccc(F)cc1,-0.342% (inactive),
Cc1ccc(N)cc1O,2.89% (inactive),
CN(C)c1ccc(/C=C/c2ccc3cc(N(C)C)ccc3n2)cc1,0.661% (inactive),
CC1CN(c2cc3c(cc2F)c(=O)c(C(=O)O)cn3-c2ccc(F)cc2F)CCN1 (stereo not drawn),-22.2% (inactive),
CC(=O)O[C@H]1C[C@H]2CC[C@@H]3[C@H]4C[C@@H]([N+]5(C)CCCCC5)[C@@H](OC(C)=O)[C@]4(C)CC[C@@H]3[C@@]2(C)C[C@@H]1[N+]1(C)CCCCC1,-8.62% (inactive),
CCn1c(C)nc2cc(NS(=O)(=O)c3ccccc3)cc(C(=O)N3C[C@@H](C)O[C@@H](C)C3)c21,-0.794% (inactive),
OC(c1cccnc1)c1ccc2c(c1)CN(Cc1cn(-c3ccccc3)nc1-c1ccccc1)CCO2 (stereo not drawn),-2.05% (inactive),
Cc1cccnc1-c1cccc2c1OC(CNC(=O)C(=O)c1ccccc1)C2 (stereo not drawn),-7.04% (inactive),

SMILES,activation,Potency
Cc1cc2nc3c(=O)[nH]c(=O)nc-3n(CC(O)C(O)C(O)CO)c2cc1C (stereo not drawn),,89.1 µM (active)
CC[C@@H]1[C@H]2CCCC(=O)N3CC[C@@H](C[C@H]1O)[C@@H]23,-8.94% (inactive),
COc1ccccc1-c1nccc(NCc2cccc(C)c2)n1,-13.6% (inactive),
Clc1cccc[n+]1CCc1ccccc1,-40.7% (inactive),
CCCCCCC[n+]1ccc(/C=C/c2c(C)[nH]c3ccccc23)c2ccccc21,-18.3% (inactive),
CCCN1CCC(=O)N([C@H](CSc2ccccc2)c2ccccc2)CC1,-10.4% (inactive),
CCNc1ncc2nc(-c3cccs3)c(=O)n(CCC#N)c2n1,,50.1 µM (active)
COc1cccc(CNC(=O)c2c(OC)cc(=O)n3c2CCN(C(=O)c2csc(C)n2)CC3)c1,1.41% (inactive),
COc1ccc2[nH]cc(CCNc3nc(-c4c(C)noc4C)nc4ccccc34)c2c1,6.86% (inactive),
Cc1cc(N(C)C)cc(C)c1/C=C/c1cc[n+](C)c2ccccc12,-16.7% (inactive),
CC1=CC(=O)c2ccccc2C1=O,-29.9% (inactive),
COCC(=O)N1CCC2(CC1)CN(c1cccc(-c3ccccc3)c1)C2,-17% (inactive),
COCc1ccc(CN2CCOc3c(O)cc(-c4cc(C)c5ccc(F)cc5n4)cc3C2)o1,8.6% (inactive),
O=C1[C@H](Cc2ccccc2)NC/C=C\C[C@@H](c2ccc(Cl)cc2)N1Cc1ccccc1,-43% (inactive),
Cc1cc(CC(=O)O)c(C)n1-c1ccc(Cl)cc1,-0.347% (inactive),
OCC1OC(n2cnc3c(Cl)nc(Cl)nc32)C(O)C1O (stereo not drawn),-15.7% (inactive),
COc1cc(CN2CCOc3ccc(C(O)c4cccnc4)cc3C2)cc(OC)c1 (stereo not drawn),-13.6% (inactive),
Cc1cc2nc3c(=O)[nH]c(=O)nc-3n(C[C@H](O)[C@H](O)[C@H](O)COP(=O)(O)OP(=O)(O)OC[C@H]3O[C@@H](n4cnc5c(N)ncnc54)[C@H](O)[C@@H]3O)c2cc1C,,89.1 µM (active)
COc1ccccc1CNc1ccnc(-c2ccoc2)n1,-10.4% (inactive),
O=C(C[N+]12CCCc3cccc(c31)CCC2)c1ccccc1,-2.28% (inactive),
[C-]#[N+]c1cc(-c2ccncc2)c(C)[nH]c1=O,-4.45% (inactive),
CN(C)c1ccc(/C=C/c2c3ccccc3nc3ccccc23)cc1,-14.9% (inactive),
CCN(CC)CCCC(C)Nc1ccnc2cc(Cl)ccc12 (stereo not drawn),-8.87% (inactive) and 0.526% (inactive) and -22.7% (inactive),
COC(=O)C1N[C@@H]([C@@H](NC(=O)COc2ccccc2)C(=O)Nc2ccc(OC)cc2)SC1(C)C (stereo partly drawn),-24.1% (inactive),
Cc1noc(C)c1-c1nc(NCc2cccnc2)c2ccccc2n1,-6.22% (inactive),
COC(=O)c1ccccc1C(=O)NCC1Cc2cc(-c3nc(C)cnc3C)ccc2O1 (stereo not drawn),-20.8% (inactive),
